Screening results from PubChem.
proKLK7 act = proKLK7 zymogen activators, primary screen, biochemical, fluorescence intensity | activation, % at 7 µM | AID 652039, 2013 | Kallikrein-7 (Homo sapiens), P49862 | purified proKLK7, EDANS-DABCYL substrate fluorescence; 100% is mature enzyme control, 0% vehicle | 370,000 compounds, 0.9% hits;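 active = activation above the mean of all tested compounds plus 3 SD, computed per campaign excluding outliers beyond control limits, cut at about 13% in these data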
ADAM10 inh = human ADAM10 inhibitors, primary screen, biochemical, QFRET, HTS. inhibition, % at 7 µM. recombinant ADAM10, EDANS/DABCYL FRET peptide cleavage, 3 h. 370,000 compounds, 0.62% hits. AID 720582, 2013;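 active = inhibition above a per-campaign cutoff equal to the mean of compounds falling between control-based bounds plus 3 SD, cut at about 20% in these data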
ADAM17 inh = ADAM17 inhibitors, primary screen, biochemical, QFRET | Disintegrin and metalloproteinase domain-containing protein 17 (Homo sapiens), P78536 | recombinant ADAM17, EDANS/DABCYL FRET peptide cleavage | inhibition, % at 6.95 µM | 370,000 compounds, 0.83% hits | AID 720648, 2013;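 active = inhibition above the mean of compounds lying between control limits plus 3 SD, set per campaign, cut at about 8.5% in these data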
Target sequence (P78536 215-824 limits assumed): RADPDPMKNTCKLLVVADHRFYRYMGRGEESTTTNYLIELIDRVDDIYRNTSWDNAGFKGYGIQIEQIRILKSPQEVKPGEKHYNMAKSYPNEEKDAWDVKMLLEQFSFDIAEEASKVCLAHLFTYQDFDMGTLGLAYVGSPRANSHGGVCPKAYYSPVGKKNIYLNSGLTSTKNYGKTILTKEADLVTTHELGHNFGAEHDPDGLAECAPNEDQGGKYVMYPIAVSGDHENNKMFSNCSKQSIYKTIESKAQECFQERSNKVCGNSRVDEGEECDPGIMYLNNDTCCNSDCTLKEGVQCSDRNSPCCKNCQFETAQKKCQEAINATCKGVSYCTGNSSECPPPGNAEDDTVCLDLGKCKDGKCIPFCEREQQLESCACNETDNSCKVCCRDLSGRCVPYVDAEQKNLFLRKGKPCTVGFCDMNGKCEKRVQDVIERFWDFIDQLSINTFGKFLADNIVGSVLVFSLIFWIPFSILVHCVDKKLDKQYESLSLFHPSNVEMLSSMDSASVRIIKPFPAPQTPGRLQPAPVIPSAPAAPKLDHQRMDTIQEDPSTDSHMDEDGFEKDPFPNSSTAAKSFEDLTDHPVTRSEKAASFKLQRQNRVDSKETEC
GRIN3A LBD mod = binders of NR3A ligand-binding domain, primary screen, biophysical, differential scanning fluorimetry, uHTS; 340,000 compounds, 2.5% hits; AID 1259313, 2017; Tm shift relative to glycine control, % at 25 µM; NR3A LBD differential scanning fluorimetry, Tm shift; 0% = protein alone, 100% = glycine-bound protein;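 active = melting temperature shift of at least 10% of the positive control shift, at one fixed dose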
FAS TE block = FAS thioesterase domain inhibitors, primary screen, biochemical, fluorescence intensity, uHTS | Fatty acid synthase (Homo sapiens), P49327 | recombinant FAS-TE, OMFH fluorogenic substrate, fluorescence endpoint | inhibition, % at 15 µM | 360,000 compounds, 0.67% hits | AID 602261, 2012;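 active = compounds whose normalised, plate-corrected inhibition of enzyme fluorescence in the single-dose primary screen is 50% or more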
FAS-TE conf = FAS thioesterase domain inhibitors, confirmation, biochemical, fluorescence intensity, single concentration. 2,300 compounds, 45% hits. recombinant FAS-TE, OMFH fluorogenic substrate. inhibition, % at 15 µM. shares compounds with FAS TE block;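 active = compounds inhibiting the enzyme by at least 50% at 15 µM in any one of the replicates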
Each line names hits and unclear results; the compound was inactive in the other large screens (follow-up assays come after a bar, where shown). Shown are actives, neighbours in structure and some others; about 4.6% of the full set was active somewhere.

COCCN(C(=O)COC(=O)c1cccc2ccccc12)c1c(N)n(Cc2ccccc2)c(=O)[nH]c1=O	none
CCN(C(=O)COC(=O)c1cc(-c2cccc3ccccc23)nc2ccccc12)C1CCS(=O)(=O)C1 (stereo unspecified)	FAS TE block 60 | FAS-TE conf inactive
CCN(CC)C(=O)C1=C(C)N(Cc2ccc(F)cc2)C(=O)C(CC(=O)NC(c2ccccc2)c2ccccc2)C1 (stereo unspecified)	FAS TE block 54.5 (no result: GRIN3A LBD mod) | FAS-TE conf 30.5
O=C(/C=C/c1cccs1)N1CCC2(CC1)Oc1ccc(Cl)cc1C(=O)C21CC(c2ccc(Cl)cc2)=NO1 (stereo unspecified)	FAS TE block 50 | FAS-TE conf inactive
COc1ccc(C2CC(c3ccccc3)=NN2C(=O)COC(=O)c2cccc(S(=O)(=O)N(C)C)c2)cc1 (stereo unspecified)	FAS TE block 72 | FAS-TE conf inactive
N/C(=N\c1nc2c(c(=O)[nH]1)CCCC2)Nc1ccccc1Sc1ccccc1	FAS TE block 51 | FAS-TE conf inactive
Cc1cccc(OCC(=O)N/N=C/c2cc([N+](=O)[O-])ccc2N2CCOCC2)c1	FAS TE block 66 | FAS-TE conf 57
COc1cccc(NC(C)C(=O)Nc2cc([N+](=O)[O-])ccc2Cl)c1 (stereo unspecified)	FAS TE block 56 | FAS-TE conf 58
Cc1cccc(C(=O)OC(C)C(=O)Nc2ccc(S(=O)(=O)N3CCCC3)cc2)c1O (stereo unspecified)	none
O=C(Nc1cccc(F)c1)Nc1ccccn1	none
Brc1ccc(Cn2nnc(-c3ccc(N4CCOCC4)cc3)n2)cc1	none (no result: GRIN3A LBD mod, FAS TE block)
Cn1c(-c2ccccc2)cnc1NCc1cccc([N+](=O)[O-])c1	FAS TE block 71 | FAS-TE conf 67
COc1ccc(/C=C2\CC3(OC(=O)c4ccc(F)cc4)CCCN2C3)cc1 (stereo unspecified)	none (no result: GRIN3A LBD mod, FAS TE block)
CC(C)C[C@@]12C(=O)N(c3ccc(Br)cc3)C(=O)N1[C@H](c1ccc(Br)cc1)[C@@H]1C(=O)N(C(C)(C)C)C(=O)[C@@H]12	FAS TE block 75.3 | FAS-TE conf 38.9
CCOC1=C2[C@@H](CN(S(=O)(=O)c3ccccc3C)[C@H]2c2ccc(Cl)cc2)[C@H]2C(=O)N(C3CCCCC3)C(=O)[C@H]2C1	none (no result: GRIN3A LBD mod, FAS TE block)
O=c1nc(SCc2c(F)cccc2Cl)nc(-c2ccc(Cl)cc2)[nH]1	FAS TE block 57 | FAS-TE conf inactive
COC(=O)[C@@]1(Cc2ccc(F)cc2)[C@H]2c3cc(C(=O)N4CCCC4)n(CCF)c3C[C@H]2CN1C(=O)c1ccccc1	none (no result: GRIN3A LBD mod)
CCCNC(=O)/C(=C/c1cn(S(=O)(=O)N(C)C)c2ccccc12)NC(=O)c1ccc(OC)cc1	FAS TE block 81 | FAS-TE conf 88
O=C(CCC(=O)Nc1ccc(F)cc1)N/N=C/c1cc([N+](=O)[O-])ccc1O	FAS TE block 56 | FAS-TE conf 65
CSc1nsc(SCC(=O)Nc2ccccc2)n1	none
O=C(COC(=O)c1ccc(Sc2ncn[nH]2)c([N+](=O)[O-])c1)Nc1ccc(Cl)cc1	none (no result: GRIN3A LBD mod, FAS TE block)
Cc1cccc(NC(=O)CNC(=O)[C@H](CCc2ccccc2)NC(=O)[C@H]2O[C@@H](n3cnc4c(N)ncnc43)[C@H](O)[C@@H]2O)c1C	none (no result: GRIN3A LBD mod, FAS TE block)
O=C(NC1CCCCN(Cc2ccc(OC(F)(F)F)cc2)C1=O)c1ccc2ccccc2c1 (stereo unspecified)	none (no result: GRIN3A LBD mod, FAS TE block)
Cc1ccc(C(=O)CN(C(=O)c2ccc(Cl)c(Cl)c2)N2C(=O)C3C4C=CC(C4)C3C2=O)cc1 (stereo unspecified)	FAS TE block 60.7 | FAS-TE conf inactive
CCOC1=C2[C@@H](CN(S(=O)(=O)c3ccccc3C)[C@H]2c2ccc(Cl)cc2)[C@H]2C(=O)N(c3ccccc3)C(=O)[C@H]2C1	FAS TE block 83 (no result: GRIN3A LBD mod) | FAS-TE conf inactive
Cc1noc(C)c1C(=O)N1CCC2(CC1)Oc1ccc(F)cc1C(=O)C21CC(c2ccc(Cl)cc2)=NO1 (stereo unspecified)	FAS TE block 94 | FAS-TE conf inactive
COc1ccc([N+](=O)[O-])cc1NC(=O)C1(c2ccccc2)CCOCC1	FAS TE block 51 | FAS-TE conf 53
O=C1CCCC2=C1C1(CCCC1)N=C(Nc1nc3cc(Br)ccc3o1)N2	none (no result: proKLK7 act, GRIN3A LBD mod, FAS TE block)
O=C(COC(=O)c1cc([N+](=O)[O-])ccc1Cl)NCCc1ccccc1	FAS TE block 76 | FAS-TE conf 83
COc1ccc(S(=O)(=O)Nc2cccc(-c3ccc(N4CCCCCC4)nn3)c2)cc1OC	FAS TE block 53.7 | FAS-TE conf inactive
Cc1ccc([N+](=O)[O-])cc1NC(=O)CN(C(=O)c1ccc(Cl)cc1)C1CCCCC1	FAS TE block 86 | FAS-TE conf 91
Cc1cccc(N2C(=O)N3[C@H](c4ccc(F)cc4)[C@@H]4C(=O)N(C5CCCCC5)C(=O)[C@@H]4[C@]3(Cc3ccc(Cl)cc3)C2=O)c1	FAS TE block 93 | FAS-TE conf inactive
COC(=O)c1ccccc1NC(=S)N(Cc1ccc2c(c1)OCO2)Cc1cc2cccc(C)c2[nH]c1=O	FAS TE block 83.0 | FAS-TE conf inactive
Cc1ccc(S(=O)(=O)N(C)C)cc1NC(=O)C1CCCC1	none
COc1ccc(N(CC(=O)N/N=C/c2ccc(OC3CSC3)cc2)S(=O)(=O)c2ccccc2)cc1	GRIN3A LBD mod 16, FAS TE block 50 | FAS-TE conf inactive
CCOc1ccc(-n2cc(C(=O)Nc3cccc(Cl)c3)c3cc(OC)c(OC)cc3c2=O)cc1	FAS TE block 59 | FAS-TE conf inactive
CC(C)(C)OC(=O)N1CCC2(CC1)Oc1ccc(F)cc1C(=O)C21CC(c2cccnc2)=NO1 (stereo unspecified)	none
CCn1c(SCC(=O)c2ccc(-c3ccccc3)cc2)nnc1-c1ccccc1OC	none (no result: GRIN3A LBD mod, FAS TE block)
CCn1c2ccccc2c2cc(NC(=O)COC(=O)c3cc(Cl)cc(Cl)c3)ccc21	none (no result: GRIN3A LBD mod, FAS TE block)
COc1ccc([N+](=O)[O-])cc1NC(=O)C(C)NNC(=O)c1cccc([N+](=O)[O-])c1 (stereo unspecified)	FAS TE block 56 | FAS-TE conf 53
CCCCCn1nnnc1C1(C)CN(S(C)(=O)=O)CC(=O)N1Cc1ccco1 (stereo unspecified)	none (no result: GRIN3A LBD mod, FAS TE block)
CC(C)(C)N1C(=O)[C@H]2[C@@H](c3ccc(Br)cc3)N3C(=O)N(c4ccccc4)C(=O)[C@@]3(Cc3ccccc3)[C@H]2C1=O	FAS TE block 87.0 | FAS-TE conf inactive
CC(C)c1ccccc1NC(=O)Cn1c(/C=C/c2ccccc2)nc2ccccc21	none (no result: proKLK7 act, ADAM10 inh, ADAM17 inh, FAS TE block)
O=C(Nc1ccccc1)c1cccc(N2C(=O)C3C4C=CC(C4)C3C2=O)c1 (stereo unspecified)	none
CC(CC(=O)Nc1cc([N+](=O)[O-])ccc1Cl)c1ccccc1 (stereo unspecified)	none
